# From PubChem BioAssay (NCI)
# Compounds without any hit were thinned out: in the full panel of roughly 83,000, 20% have a hit.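 Values shown are percent growth following 48 h exposure of cells in 96-well plates to a single concentration of compound; below 10 was considered active.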 A number with no mark means an inactive call. The source made the active and inactive calls.
# Experiments:
# Assay in all cases: NCI-60 one-dose screen, 48 h (100 = growth as untreated, 0 = no growth, -100 = all killed)
# Conditions in all cases: 10 µM unless noted
# HCT-15 colon = test system: HCT-15 colon
# SNB-75 CNS = test system: SNB-75 CNS
# SNB-19 CNS = test system: SNB-19 CNS
# U251 CNS = test system: U251 CNS
# PC-3 prostate = test system: PC-3 prostate
# SK-MEL-5 melanoma = test system: SK-MEL-5 melanoma
# LOX IMVI melanoma = test system: LOX IMVI melanoma
# SK-MEL-28 melanoma = test system: SK-MEL-28 melanoma
# SK-MEL-2 melanoma = test system: SK-MEL-2 melanoma
# EKVX NSCLC = test system: EKVX NSCLC
# SN12C renal = test system: SN12C renal
# UO-31 renal = test system: UO-31 renal
# TK-10 renal = test system: TK-10 renal
# ACHN renal = test system: ACHN renal
# CAKI-1 renal = test system: CAKI-1 renal
# A498 renal = test system: A498 renal
# CCRF-CEM leukemia = test system: CCRF-CEM leukemia
# MOLT-4 leukemia = test system: MOLT-4 leukemia
# UACC-62 melanoma = test system: UACC-62 melanoma
SMILES,growth (HCT-15 colon),growth (SNB-75 CNS),growth (SNB-19 CNS),growth (U251 CNS),growth (PC-3 prostate),growth (SK-MEL-5 melanoma),growth (LOX IMVI melanoma) [%],growth (SK-MEL-28 melanoma) [%],growth (SK-MEL-2 melanoma),growth (EKVX NSCLC),growth (SN12C renal),growth (UO-31 renal),growth (TK-10 renal),growth (ACHN renal),growth (CAKI-1 renal),growth (A498 renal),growth (CCRF-CEM leukemia),growth (MOLT-4 leukemia),growth (UACC-62 melanoma)
CCCCC(=O)OC1CCCCC1C (centres undefined),108%,87.6%,100%,85.6%,68.1%,91.2%,97.9,98.4,111%,104%,94.1%,93.2%,94.5%,94.4%,94.9%,93.2%,94.3%,109%,
CCCCCCCCNc1cccc2c1C(=O)c1ccccc1C2=O,107%,98.3%,96.4%,110%,104%,,105,114,108%,109%,97.6%,92.2%,98.3%,111%,98.3%,81.1%,112%,90.5%,96%
c1ccc2c(-c3nc(-c4c[nH]c5ncccc45)cs3)c[nH]c2c1,84.9%,88.4%,97.8%,104%,84.2%,106%,,112,102%,80.5%,76.7%,52.5%,120%,97.3%,98.7%,91.8%,75.4%,85.6%,96.9%
CCSc1sc(-c2ccc(C)cc2)nc1[P+](c1ccccc1)(c1ccccc1)c1ccccc1,1.86% (active),-8.6% (active),8.14% (active),9.48% (active),-11.5% (active),-98.7% (active),,15.2,-56.9% (active),6.99% (active),2.07% (active),-33% (active),-6.69% (active),-44.8% (active),-9.03% (active),-46.1% (active),8.77% (active),-48.8% (active),-42.5% (active)
COc1cc(OC)c2c(c1)c1nc3cc(C)c(C)cc3nc1n2CCN(C)C,77.2%,74.6%,89.1%,90.9%,85.3%,,,104,103%,89.2%,82.1%,74.1%,182%,84.3%,69.7%,105%,79.6%,73.2%,94.3%
Cn1cc(-c2nc(-c3c[nH]c4ncccc34)cs2)c2cc(Cl)ccc21,31.2%,63.6%,,40%,42.4%,83.3%,,80.1,60.4%,41.8%,54%,,43.1%,30%,36.5%,74.7%,33.8%,37.9%,64.3%
O=C(N/N=C/c1ccccc1SSc1ccccc1/C=N/NC(=O)c1ccccc1)c1ccccc1,21.6%,65.8%,,34.1%,40.2%,,11.1,39.6,24.8%,25.8%,43.4%,18.6%,31.8%,15.4%,,75.8%,16%,10.8%,
Cn1cc(-c2nc(-c3cn(C)c4ncccc34)cs2)c2ccccc21,20.4%,20.9%,51.4%,31.8%,53.6%,21.9%,,46.5,28.6%,62.6%,52.8%,62.4%,50.5%,49.6%,28.3%,45.4%,47.1%,31.7%,33.2%
CC(c1ccccc1)N1C(=O)C(C2SC(=S)N(C(C)c3ccccc3)C2=O)SC1=S (centres undefined),54.9%,89%,78.6%,85%,84.7%,99.3%,,86.6,101%,94.4%,85.5%,66.5%,106%,74.4%,66.6%,106%,54.1%,78.8%,77.7%
N#C/C(=C\c1ccc(-c2cccc(C(F)(F)F)c2)o1)c1nc(-c2ccco2)cs1,71.7%,82.2%,93.8%,96.4%,90%,88.1%,,97.7,103%,43%,89.2%,62.8%,49.1%,87.2%,87.1%,104%,93.7%,93%,78.1%
Cn1cnc2c1c(=O)n(CCC(=O)Nc1ccc(F)cc1)c(=O)n2C,104%,94.6%,105%,96.2%,91.1%,107%,102,110,105%,107%,102%,92.7%,92.7%,114%,93.7%,96.8%,99.5%,106%,
CC(C)(C)n1cc(-c2ccnc(NCCCNS(=O)(=O)c3ccc(Cl)cc3)c2)c(-c2cccc(F)c2)n1,9.66% (active),76.5%,80%,61.7%,49.7%,70.7%,,89.4,88.4%,56.2%,73.9%,66.5%,111%,80.8%,77.9%,108%,66.7%,55.1%,84.6%
C#CCC(C)(O)/C=C/C1=C(C)CCCC1(C)C (centres undefined),107%,87%,,86.1%,77.6%,98.4%,96.4,101,97.4%,95.8%,99.2%,91.3%,96.7%,97.3%,92.4%,91.3%,101%,101%,
Cn1c(=O)c2c(nc(N3CCCC3)n2C)n(C)c1=O,103%,89.9%,106%,87.5%,91.2%,102%,96.5,104,97.4%,98.9%,102%,93.8%,85.3%,106%,93.8%,81.9%,105%,95.1%,
Cn1c2c(c3ccc(Cl)cc31)-n1cccc1C2=O,83.5%,87.5%,85.5%,89.3%,101%,98.4%,,109,84.6%,86.4%,74.5%,57.5%,88.2%,78.2%,83.2%,89.6%,85.7%,64.2%,89.8%
COc1cccc(-c2nn(-c3ccccc3)cc2-c2ccnc(NCCCNS(=O)(=O)c3ccc(Br)cc3)c2)c1,42.5%,75.2%,60.2%,40.2%,26.4%,39.9%,56.6,,50.9%,66%,57.1%,21.6%,55.7%,48.3%,51.1%,41.4%,32.1%,23.5%,
CC(C)(C)c1cc(-n2c(-c3ccc(Cl)cc3)nc3cc(C(=O)Nc4ccc(Cl)cc4)ccc32)n[nH]1,39.2%,60.7%,60.2%,53.2%,33.7%,44.8%,,79.7,75.8%,,66.9%,28.5%,50.8%,38.4%,32%,48%,62.5%,45.7%,39%
COc1ccc(-c2cc(-c3c(C)oc4cc5occc5c(OC)c4c3=O)nc(N)c2C#N)cc1OC,55.6%,40.3%,64.3%,48.9%,62.6%,52.7%,50.2,,60.7%,92.8%,77.6%,45.2%,77.1%,65.6%,38.9%,23.7%,43.8%,30.9%,
COc1ccc(-c2n[nH]nc2-c2cc3ccccc3s2)cc1O,20%,35.5%,27.6%,15.8%,16%,,20.6,38.4,32.3%,41.9%,32.4%,40.5%,57%,44.4%,38.9%,1.86% (active),16%,,33.7%
N#Cc1c(-c2ccc(O)cc2)c2c(N)nn(-c3ccccc3)c2[nH]c1=O,109%,104%,99.8%,103%,102%,98%,,109,103%,101%,104%,71.8%,137%,100%,97.1%,108%,110%,98.1%,96%
